{"source": "PubChem BioAssay (EPA / NIEHS)", "note": "Inconclusive results are not listed. The source made the active and inactive calls. How the source made its calls: active means hit-call score of the fitted dose curve at least 0.9, where 1 is the maximum; inconclusive means response in the unintended direction; inactive means score below 0.9.", "data": [{"molecular_target": "Nuclear receptor subfamily 4 group A member 2 (Homo sapiens) (UniProt P43354)", "sequence (P43354 whole entry, looked up)": "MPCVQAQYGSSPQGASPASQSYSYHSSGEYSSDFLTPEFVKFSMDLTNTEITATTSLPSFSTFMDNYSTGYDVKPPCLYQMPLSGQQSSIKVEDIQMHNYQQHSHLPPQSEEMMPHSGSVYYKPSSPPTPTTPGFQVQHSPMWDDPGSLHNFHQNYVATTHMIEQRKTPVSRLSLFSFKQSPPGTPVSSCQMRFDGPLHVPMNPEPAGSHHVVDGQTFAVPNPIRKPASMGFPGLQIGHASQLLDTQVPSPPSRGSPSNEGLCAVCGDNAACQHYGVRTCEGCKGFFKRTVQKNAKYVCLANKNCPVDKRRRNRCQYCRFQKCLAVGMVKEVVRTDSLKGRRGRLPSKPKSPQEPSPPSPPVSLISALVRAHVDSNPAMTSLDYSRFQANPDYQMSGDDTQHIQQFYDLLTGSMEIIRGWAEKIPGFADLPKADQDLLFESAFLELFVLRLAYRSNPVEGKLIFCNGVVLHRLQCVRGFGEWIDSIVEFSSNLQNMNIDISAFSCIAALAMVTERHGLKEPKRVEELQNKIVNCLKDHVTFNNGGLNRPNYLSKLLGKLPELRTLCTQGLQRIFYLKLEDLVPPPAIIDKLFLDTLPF", "test": "ATG_NURR1_TRANS: Attagene TRANS-FACTORIAL HepG2 Assay for human Nuclear Receptor Related Protein 1 (NURR1) (AID 2282985)", "details": "HepG2 Attagene TRANS reporter, mRNA readout", "description": "ATG_TRANS is a cell-based, multiplexed-readout assay that uses HepG2, a human liver cell line, with measurements taken at 24 hours after chemical dosing in a 24-well plate.ATG_NURR1_TRANS is one of 30 assay component(s) measured or calculated from the ATG_TRANS assay. It is designed to make measurements of mRNA induction, a form of inducible reporter, as detected with fluorescence intensity signals by Reverse transcription polymerase chain reaction (RT-PCR) and Capillary electrophoresis technology.Data from the assay component ATG_NURR1_TRANS was analyzed into 1 assay endpoint. This assay endpoint, ATG_NURR1_TRANS, was analyzed in the positive analysis fitting direction relative to DMSO as the negative control and baseline of activity. Using a type of inducible reporter, measures of mRNA for gain-of-signal activity can be used to understand the reporter gene at the transcription factor-level as they relate to the gene NR4A2. Furthermore, this assay endpoint can be referred to as a primary readout, because this assay has produced multiple assay endpoints where this one serves a reporter gene function. To generalize the intended target to other relatable targets, this assay endpoint is annotated to the nuclear receptor intended target family, where the subfamily is orphan.\nHuman liver HepG2 cells are transiently transfected with multiple reporter transcription units (MRTUs) in 6-well plates using FuGene 6 reagent (Roche; 3 ml FuGene/1 mg DNA). The MRTU constructs are regulated by a cis-regulating element (promoter). […] A major difference between the CIS and TRANS system is that in CIS activities of endogenous TFs are measured, whereas the TRANS assay evaluates changes in activities of exogenous, chimeric NR-Gal4 proteins. […] At the end of 24 hour incubation, total RNA was isolated using TriZol reagent (Invitrogen). The isolated RNA is then reverse-transcribed using oligo(dT) primer and Mo-MLV reverse transcriptase (Invitrogen) with DNAse I (Ambion) treatment for 30 min. The one-tenth of the produced cDNA was amplified by PCR using Taq DNA polymerase (Invitrogen) and two reporter sequence-specific primers. The PCR products were fluorescently labeled by primer extension with 6-arboxyfluorescein (6-FAM) 5'-labeled reporter sequence-specific primer (2 min at 95 C, 20 s at 68 C and 10 min at 72 C) and these products were digested with 5U of HpaI (New England Biolabs) for 2h at 37 C. The fragments were purified using Qiaquick PCR columns (Qiagen), analyzed on an ABI 3130xL genetic analyzer (Applied Biosystems) with peak positions identified by using a set of X-rhodamine (ROX)-labeled MapMarker1000 molecular weight standards (BioVentures). The raw capillary electrophoresis data was processed using Attagraph software (Attagene).", "values": [{"smiles": "COCCCOc1ccnc(CS(=O)c2nc3ccccc3[nH]2)c1C", "note": "(stereo not given)", "outcome": "inactive"}, {"smiles": "CC1(C)CCC(C)(C)c2cc(C(=O)Nc3ccc(C(=O)O)cc3)ccc21", "outcome": "inactive"}, {"smiles": "O=C1CCCCCCCCCCCCCCO1", "outcome": "inactive"}, {"smiles": "CC(=O)c1c(C)cc(C(C)(C)C)cc1C", "outcome": "inactive"}, {"smiles": "CCCCCCCCCCCCOCCO", "outcome": "inactive"}, {"smiles": "CC(C)c1ccc(C(C)C)cc1", "outcome": "inactive"}, {"smiles": "Fc1c(F)c(F)c(Br)c(F)c1F", "outcome": "inactive"}, {"smiles": "CC(=O)OCCC(C)CC(C)(C)C", "note": "(stereo not given)", "outcome": "inactive"}, {"smiles": "O=C(Cl)c1cccc(C(=O)Cl)c1", "outcome": "inactive"}, {"smiles": "CCCCNC(=O)NS(=O)(=O)c1ccc(C)cc1", "outcome": "inactive"}, {"smiles": "O=C(COc1ccc(Cl)cc1)N1CCN(Cc2ccc3c(c2)OCO3)CC1", "AC50": "67 µM (active)"}, {"smiles": "CC1(C)[C@H](C(=O)OCc2cccc(Oc3ccccc3)c2)[C@@H]1C=C(Cl)Cl", "outcome": "inactive"}, {"smiles": "CC(=O)C(C)=O", "outcome": "inactive"}, {"smiles": "NCCCCCCN", "outcome": "inactive"}, {"smiles": "CC(C)OP(=O)(CP(=O)(OC(C)C)OC(C)C)OC(C)C", "outcome": "inactive"}, {"smiles": "CCCCCCOC(=O)CCCCC", "outcome": "inactive"}, {"smiles": "C=CC(=O)NCOCC(C)C", "outcome": "inactive"}, {"smiles": "CCCc1ccccc1O", "outcome": "inactive"}, {"smiles": "CCc1ccc(C=O)cc1", "outcome": "inactive"}, {"smiles": "CC(C)=CCC/C(C)=C/COC=O", "outcome": "inactive"}, {"smiles": "CC(CCO)CCc1ccccc1", "note": "(stereo not given)", "outcome": "inactive"}, {"smiles": "CC(=O)/C=C/C1=C(C)CCCC1(C)C", "outcome": "inactive"}, {"smiles": "[Ca+2]", "outcome": "inactive"}, {"smiles": "CC(CN1c2ccccc2Sc2ccccc21)N(C)C", "note": "(stereo not given)", "outcome": "inactive"}, {"smiles": "O=C[C@@H](O)[C@H](O)[C@H](O)CO", "outcome": "inactive"}, {"smiles": "NC(N)=NC(=O)c1nc(Cl)c(N)nc1N", "outcome": "inactive"}, {"smiles": "c1ccc2sc(SN(C3CCCCC3)C3CCCCC3)nc2c1", "outcome": "inactive"}, {"smiles": "Cc1ccccc1C=O", "outcome": "inactive"}, {"smiles": "CCCCCCOC(=O)CC", "outcome": "inactive"}, {"smiles": "COc1cc(C=O)ccc1OC(=O)C(C)C", "outcome": "inactive"}, {"smiles": "CC1(CO)CN(c2ccccc2)NC1=O", "note": "(stereo not given)", "outcome": "inactive"}, {"smiles": "Cc1ccc(C(=O)O)o1", "outcome": "inactive"}, {"smiles": "C=CCOC(=O)CCC1CCCCC1", "outcome": "inactive"}, {"smiles": "CC(C)(C)NC(N)=O", "outcome": "inactive"}, {"smiles": "O=c1[nH]nnc2ccccc12", "outcome": "inactive"}, {"smiles": "COC(=O)c1ccc(C)cc1", "outcome": "inactive"}, {"smiles": "Cc1ccc2ccccc2n1", "outcome": "inactive"}, {"smiles": "CCC(=O)OCc1ccccc1", "outcome": "inactive"}, {"smiles": "CCCCCCCCCC=O", "outcome": "inactive"}, {"smiles": "NC(=O)c1ccccc1Cl", "outcome": "inactive"}]}]}
